This is a sample that favours compounds with a hit; in the whole collection about 1.5% have one here.
RTF Ca sens inh: cardiac RTF calcium sensitivity inhibitors, primary screen, biochemical, IANBD-TnC fluorescence, EC70 calcium | Troponin I, cardiac muscle (Homo sapiens) + Troponin T, cardiac muscle (Homo sapiens) + … | IANBD-labeled cardiac RTF, Ca2+ fluorescence | inhibition, % at 7.15 µM | 340,000 tested, 0.12% active;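 active = inhibition above the mean inhibition of all tested compounds plus 3 SD, cut at about 17% in these data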;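 note: assay run at fixed EC70 calcium of 1.6 mM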
RTF Ca sens act: cardiac RTF calcium sensitivity activators, primary screen, biochemical, IANBD-TnC fluorescence, EC20 calcium; IANBD-labeled TnC RTF fluorescence at EC20 calcium; 0% EC20 calcium, 100% full calcium; Troponin I, cardiac muscle (Homo sapiens) + Troponin T, cardiac muscle (Homo sapiens) + …; 340,000 tested, 0.24% active; activation, % at 7.2 µM;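 active = activation above the mean over all tested compounds plus 3 SD, cut at about 30% in these data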;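 note: rise in fluorescence read as greater calcium sensitivity of cardiac thin filaments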
CRFBP-R2 block: antagonists of CRF-BP/CRF-R2 complex, primary screen, cell-based, HEK293, calcium dye fluorescence, uHTS | 350,000 tested, 0.59% active | CRF-induced calcium fluorescence | inhibition, % at 11.8 µM;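 active = inhibition of the ligand-induced calcium signal above about 50% at the single tested concentration, limit read from the data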
IDE inh: human IDE inhibitors in live cells, primary screen, fluorescence polarization, HEK cells, FAbetaB substrate; Insulin-degrading enzyme (Homo sapiens), P14735; FAbetaB cleavage; inhibition, % at 5.59 µM; 320,000 tested, 0.41% active; AID 434962, 2010;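 active = percent inhibition above the average of all tested compounds plus 3 SD, set per screening campaign, cut at about 16% in these data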;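 note: IDE supplied by intact live HEK cells; FP after avidin binding of uncleaved biotin substrate so inhibition keeps polarization high; 0% = DMSO wells and 100% = 60 µM reference IDE inhibitor Ii1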
Target sequence (P14735 whole entry, looked up): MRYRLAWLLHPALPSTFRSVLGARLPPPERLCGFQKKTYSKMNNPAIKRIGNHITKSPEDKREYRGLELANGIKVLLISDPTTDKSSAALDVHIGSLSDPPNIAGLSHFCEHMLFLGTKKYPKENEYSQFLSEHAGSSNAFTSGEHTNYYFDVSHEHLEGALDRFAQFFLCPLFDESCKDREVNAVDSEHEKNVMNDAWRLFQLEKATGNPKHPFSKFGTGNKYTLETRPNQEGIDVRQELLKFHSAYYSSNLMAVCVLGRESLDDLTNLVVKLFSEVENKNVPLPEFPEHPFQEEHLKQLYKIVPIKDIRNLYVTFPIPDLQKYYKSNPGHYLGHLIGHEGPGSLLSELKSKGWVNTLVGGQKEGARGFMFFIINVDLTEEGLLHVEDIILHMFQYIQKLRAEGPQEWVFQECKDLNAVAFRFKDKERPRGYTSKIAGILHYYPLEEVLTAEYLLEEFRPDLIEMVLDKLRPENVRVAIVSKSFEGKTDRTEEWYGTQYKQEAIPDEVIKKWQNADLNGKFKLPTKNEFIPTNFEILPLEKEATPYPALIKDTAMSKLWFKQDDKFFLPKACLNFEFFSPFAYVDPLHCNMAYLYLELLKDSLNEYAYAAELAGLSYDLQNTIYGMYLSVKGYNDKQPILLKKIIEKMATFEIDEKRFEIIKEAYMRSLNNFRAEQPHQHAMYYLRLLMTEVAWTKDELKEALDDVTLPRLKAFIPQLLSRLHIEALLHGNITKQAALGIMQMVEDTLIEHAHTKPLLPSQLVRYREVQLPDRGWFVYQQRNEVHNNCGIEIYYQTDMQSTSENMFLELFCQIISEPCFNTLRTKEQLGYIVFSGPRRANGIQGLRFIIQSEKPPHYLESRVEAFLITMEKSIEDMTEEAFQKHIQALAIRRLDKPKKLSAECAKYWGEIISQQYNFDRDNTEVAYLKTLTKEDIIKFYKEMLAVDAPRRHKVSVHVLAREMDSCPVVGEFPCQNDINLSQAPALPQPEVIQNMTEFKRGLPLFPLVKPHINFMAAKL
CRFR2-BP ag: agonists of CRF-BP/CRF-R2 complex, primary screen, cell-based, HEK293, calcium dye fluorescence, uHTS | 350,000 tested, 0.46% active | activation, % at 13.2 µM | calcium dye fluorescence (FLIPR); percent of saturating CRF peptide response;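 active = activation of at least 50%, plus an integration ratio under a set limit after plate pattern correction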;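 note: plate controls were neutral control wells without compound for no effect and CRF at EC100 for full effect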
IDE act: human IDE activators in live cells, primary screen, fluorescence polarization, HEK cells, FAbeta-B substrate. Insulin-degrading enzyme (Homo sapiens), P14735. FAbeta-B cleavage; 0% vehicle, 100% cell-free pure enzyme wells. activation, % at 5.96 µM. 340,000 tested, 0.073% active. AID 493087, 2011;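 active = activation above the mean of all tested compounds plus 3 SD, set per screening campaign, cut at about 17% in these data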
IDE inh confirm: human IDE inhibitors in live cells, confirmation, fluorescence polarization, HEK cells, FAbetaB substrate. shares compounds with IDE inh. FAbetaB cleavage. inhibition, % at 5.59 µM. 1,200 tested, 51% active;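 active = mean inhibition across triplicate wells above the cutoff set by the earlier primary insulin-degrading enzyme screen, cut at about 16% in these data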;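 note: 0% = DMSO wells and 100% = 60 µM reference IDE inhibitor Ii1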
HEK293 tox: cytotoxicity in HEK cells, cytotoxicity control for IDE inhibitor project, cell-based, luminescence. shares compounds with IDE inh. HEK293 cytotoxicity, ATP luminescence. inhibition, % at 5.59 µM. 1,200 tested, 28% active; in the data active = inhibition above about 22%;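 note: 0% = vehicle wells and 100% = reference cytotoxic drug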
Starred values were filed as active, the others as inactive; i = inactive; x = no result given.

SMILES	RTF Ca sens inh	RTF Ca sens act	CRFBP-R2 block	IDE inh	CRFR2-BP ag	IDE act	IDE inh confirm	HEK293 tox
COc1cc(/C=C/C(O)=C/C(=O)/C=C/c2ccc(O)cc2)ccc1O	-98.9	27.5	-59.8	43.6*	112.5*	-70.0	108.6*	18.7
Cn1c(SCC(=O)NCCc2ccc(S(N)(=O)=O)cc2)nc2ccccc2c1=O	-1.9	-5.9	-3.2	40.7*	-0.8	-56.4	8.7	7.5
O=C(Nc1ccc2c(c1)CCC2)C1CCN(c2c3c(nc4ncnn24)CCC3)CC1	-1.5	-5.2	-27.5	42.0*	-3.6	-41.8	12.7	51.4*
CCCCN1C(=O)C(CC(=O)NCc2ccco2)CC(C(=O)N2CCOCC2)=C1C (centres undefined)	x	x	-16.0	x	-0.1	x	x	x
O=C(Cc1ccc(NC(=O)C2CCCN(C(=O)C3CCC3)C2)cc1)Nc1cccc(C(=O)N2CCCC2)c1 (centres undefined)	-2.5	0.5	36.4	x	-1.7	-0.3	x	x
CCOc1ccc(NS(=O)(=O)c2ccc(C(=O)N3CCC3)cc2)cc1	-3.4	0.1	8.2	-3.9	0.0	3.1	x	x
O=C(CN(CC1CCCO1)C(=O)CNS(=O)(=O)c1ccc(F)cc1)NC1CCCCC1 (centres undefined)	-11.2	-0.7	-7.8	-0.9	-0.7	3.0	x	x
Cc1ccc2nc(/C(C#N)=C/c3ccc(-c4ccccc4C(=O)O)o3)[nH]c2c1	-37.1	27.5	-41.4	85.3*	65.3*	-73.7	115.1*	12.7
O=C(N/N=C/c1c(O)ccc2ccccc12)c1cccc(C(F)(F)F)c1	-39.6	23.7	-243.2	180.3*	208.1*	-132.1	137.4*	114.5*
CC(=O)C(Cc1ccccc1)NC(=O)COC(=O)c1cc(S(=O)(=O)N2CCOCC2)ccc1F (centres undefined)	x	x	1.5	x	-0.5	x	x	x
COc1cccc(NC(=O)N2CCN(c3cccc(C)c3C)CC2)c1	-4.0	5.2	-5.4	16.4*	0.0	-1.5	3.8	14.0
Cc1nn(Cc2cccc(F)c2)c(C)c1NC(=O)c1ccc(COc2ccccc2Cl)cc1	-1.3	-1.9	32.2	25.2*	7.8	-35.3	13.3	55.4*
N#CC1=C(S)N=C(N)C(c2nc(-c3ccccc3)cs2)C12CCCC2 (centres undefined)	-4.3	3.2	-6.3	20.1*	0.4	-10.3	8.6	6.4
COc1ccc(CCNC(=O)c2ccc(Cl)c(S(=O)(=O)N3CCCCCC3)c2)cc1	2.1	-1.5	-7.4	3.6	3.4	1.6	x	x
C=CCN(C(=O)CSc1nc2[nH]ncc2c(=O)n1-c1ccccc1OC)c1ccccc1	-5.0	-2.3	-13.6	17.7*	11.0	-13.3	12.8	2.5
O=c1oc2c3c4c(cc2c(C(F)(F)F)c1CCN1CCOCC1)CCCN4CCC3	-68.2	70.0*	i	36.9*	708.1	-49.1	67.7*	9.5
C=CCN1C(=O)[C@@H]2Cc3c([nH]c4ccccc34)C(c3ccc(O)cc3)N2C1=S (some centres undefined)	-21.6	22.4	7.1	25.4*	3.3	-39.9	15.3	22.5*
Cc1cc2nc(/C(C#N)=C\c3ccc(-c4ccccc4C(=O)O)o3)[nH]c2cc1C	-43.5	52.5*	-63.3	30.9*	100.1*	-123.8	133.7*	7.8
COc1ccccc1N1CCN(C(=O)c2cccc(S(=O)(=O)N3CCCCCC3)c2)CC1	-6.2	0.8	-6.6	-5.1	0.5	1.3	x	x

High-throughput results from PubChem.
